Test results: ChEMBL document CHEMBL1157539, “Thousands of chemical starting points for antimalarial lead identification” (Nature, 2010)

Assays:
Assay type in all cases: functional
Plasmodium falciparum [1] = assay: GSK_TCMDC: Inhibition of Plasmodium falciparum 3D7 in whole red blood cells, using parasite LDH activity as an index of growth. Test compounds present at 2uM
Plasmodium falciparum [2] = assay: GSK_TCMDC: Inhibition of Plasmodium falciparum Dd2 in whole red blood cells, using parasite LDH activity as an index of growth. Test compounds present at 2uM
HepG2 = assay: GSK_TCMDC: Percent inhibition of human HepG2 cell line. Test compounds present at 10uM.

| Structure (SMILES) | Inhibition (Plasmodium falciparum [1]) [%] | Inhibition (Plasmodium falciparum [2]) [%] | Inhibition (HepG2) [%] |
| --- | --- | --- | --- |
| CC1(C)N=C(N)N=C(NOCCCCCCONC2=NC(N)=NC(C)(C)N2)N1 | 95 | 98 | 34 |
| CCN(CC)c1ccc(-c2nc3cc(Cl)cnc3[nH]2)cc1 | 85 | 85 | 16 |
| CNC(=O)c1cc(S(=O)(=O)N2CCN(c3ccccn3)CC2)cs1 | 99 | 100 | 0 |
| COc1ccc2[nH]c(-c3ccccc3)cc(=NN=Cc3ccncc3)c2c1 | 99 | 27 | 14 |
| O=C(NCCN1CCC(NC(=O)c2ccc(-c3ccccn3)s2)CC1)c1cccc(C(F)(F)F)c1.O=C(O)C(F)(F)F | 97 | 24 | 4 |
| COc1ccc2[nH]ccc(=NN=Cc3ccccc3F)c2c1 | 100 | 98 | 23 |
| CCOC(=O)c1ccc(NC(=O)Nc2cccc(-c3cccc(-c4nc5cc(F)ccc5[nH]4)c3)c2)cc1 | 100 | 100 | 85 |
| CN1CCC[C@@H](Oc2cc3c(cc2Br)CCN3C(=O)Nc2ccc(-c3ccncc3)c(Cl)c2)C1 | 99 | 64 | 26 |
| COc1ccc(-c2ccc(NC(=O)c3cccc(Cl)c3)cc2)cc1CN(C)CCN(C)C.O=C(O)C(F)(F)F | 100 | 35 | 22 |
| Cc1ccc(Nc2ccnc(Nc3ccc(F)c(Cl)c3)n2)cc1O.Cl | 100 | 52 | 9 |
| Cc1cc(OCC2CCCN(c3ncc(C(=O)NC4CC4)cc3Cl)C2)ccc1F (centres undefined) | 88 | 68 | 3 |
| CCN1CCN(c2cc(C)c3cc(NC(=O)c4cccc(Cl)c4)ccc3n2)CC1 | 100 | 58 | 4 |
| CCN(CC)c1ccc(C(c2ccc(N(CC)CC)cc2)c2cccc([N+](=O)[O-])c2)cc1 | 91 | 68 | 39 |
| Cc1nc2ccc3ccc(CNc4ccc(C#N)cc4)cc3c2c(=O)[nH]1 | 84 | 56 | 55 |
| CCN(c1ccccc1)S(=O)(=O)c1ccc(OC)c(NC(=O)c2cccc(C(F)(F)F)c2)c1 | 90 | 70 | 9 |
| CN(c1ccccc1C(=O)Nc1cc(Cl)ccc1Oc1ccccc1)S(=O)(=O)c1ccccc1 | 99 | 42 | 47 |
| O=C(/C=C/c1ccc(Cl)c(Cl)c1)NCCCCCN1CCN(C(=O)Nc2ccc(OC(F)F)cc2)CC1 | 99 | 0 | 20 |

| Structure (SMILES) | Inhibition (Plasmodium falciparum [1]) [%] | Inhibition (Plasmodium falciparum [2]) [%] | Inhibition (HepG2) [%] |
| --- | --- | --- | --- |
| CCOc1cc2c(cc1OCC)C(c1cc(OC)c(O)cc1Cl)NCC2 (centres undefined) | 100 | 97 | 15 |
| N=C(N)NC(=O)Nc1cc(Cl)c(F)c(Cl)c1 | 100 | 64 | 22 |
| CN1CC[C@@H](Oc2cc(NC(=O)Nc3ccccc3Br)ccc2Cl)C1 | 100 | 6 | 26 |
| Cc1[nH]c(C)c(-c2ccc(OCCCCSc3ccncc3)cc2)c(=O)c1Br | 97 | 97 | 0 |
| Cc1cc(N2CCN(CC3CCN(C)CC3)CC2)nc(Nc2ccc(Br)cc2)n1 | 100 | 100 | 31 |
| Cc1cccc2nc(-c3ccc(-c4ccc(CN5CCN(CCC#N)CC5)cc4)cc3)[nH]c12.O=C(O)C(F)(F)F | 91 | 27 | 48 |
| O=C(/C=C/c1ccc(Cl)c(Cl)c1)N1CCC(CCN2CCC(c3c[nH]c4cc5c(cc34)OCO5)CC2)CC1 | 99 | 65 | 46 |
| COc1ccc2[nH]c(C)cc(=NN=Cc3cc(OC)c(OC)cc3OC)c2c1 | 100 | 56 | 1 |
| O=C(NCc1ccccc1)Nc1ccc(-c2ccc(-c3nc4cc(C(F)(F)F)ccc4[nH]3)cc2)cc1 | 99 | 23 | 40 |
| CN(C)CCCSc1ccccc1NC(=O)C=Cc1ccccc1 | 85 | 0 | 0 |
| NCc1ccc(CNCc2cccc(-c3ccc(-c4nc5ccccc5[nH]4)cc3)c2)cc1.O=C(O)C(F)(F)F | 100 | 58 | 10 |
| O=C(O)C(F)(F)F.O=S(=O)(NCCN1CCCC1)c1ccc(-c2ccc(CNCc3ccsc3)cc2)s1 | 99 | 40 | 31 |
| Cc1cc(CNCCCCCCCNCc2ccc(-c3ccccc3)cc2)ccc1O | 97 | 6 | 49 |
| Cc1ccc(NC(=O)c2cc(Br)cc(N3CCCN(C)CC3)c2)cc1F.O=C(O)C(F)(F)F | 87 | 1 | 15 |
| CC1CN(c2cnn(Cc3cccc(NC(=O)Nc4ccc(F)cc4[N+](=O)[O-])c3)c(=O)c2Cl)CC(C)N1.O=C(O)C(F)(F)F (centres undefined) | 91 | 13 | 7 |
| CN1CCN(c2ccc(-c3cccc(NC(=O)c4ccc5ccccc5c4)c3)nn2)CC1 | 94 | 26 | 17 |
